The results in this text go back to PubChem BioAssay (Tox21).

Records with an inconclusive call do not appear. A call without a number means that no potency is given here. Activity calls are given as the source filed them. Unless noted, calls follow the shape of the full dose curve.

Sequence of Estrogen receptor (Homo sapiens) (P03372 whole entry, looked up): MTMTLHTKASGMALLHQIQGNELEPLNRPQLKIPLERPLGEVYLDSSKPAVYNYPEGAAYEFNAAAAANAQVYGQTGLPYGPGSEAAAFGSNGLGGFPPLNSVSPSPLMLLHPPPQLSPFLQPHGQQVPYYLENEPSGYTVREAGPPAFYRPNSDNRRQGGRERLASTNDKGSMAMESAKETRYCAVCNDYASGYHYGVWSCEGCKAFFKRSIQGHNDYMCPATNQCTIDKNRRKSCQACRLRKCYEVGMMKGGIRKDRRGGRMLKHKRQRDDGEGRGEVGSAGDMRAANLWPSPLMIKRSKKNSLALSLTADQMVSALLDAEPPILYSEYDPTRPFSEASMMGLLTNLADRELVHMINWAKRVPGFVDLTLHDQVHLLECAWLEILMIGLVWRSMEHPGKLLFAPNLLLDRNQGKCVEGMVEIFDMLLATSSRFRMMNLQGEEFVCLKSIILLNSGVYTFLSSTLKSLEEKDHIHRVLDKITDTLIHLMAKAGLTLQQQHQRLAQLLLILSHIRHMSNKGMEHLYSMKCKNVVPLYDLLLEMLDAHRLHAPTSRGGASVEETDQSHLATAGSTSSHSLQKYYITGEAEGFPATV

Tested on in one assay: not listed separately
Description: qHTS assay to identify small molecule antagonists of the estrogen receptor beta (ER-beta) signaling pathway - cell viability counter screen (AID 1259382; active = well fitted cell-killing curve with a large enough effect in the repeat runs;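 also: HEK293T cells carrying ER-beta-UAS-bla reporter stimulated with estradiol; nearly all actives have a fitted effect of over 55% in size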). The settings on record: ER-beta-UAS-bla HEK293T viability, CellTiter-Glo luminescence, 16 h; series mostly up to 92.4 µM. The method in brief: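 Cells: ER-beta-UAS-bla HEK293T, 2,000/well, 2% CS-FBS, 6 hr settle. Cpd + E2 (1nM final), 16 hr, 37C/5% CO2. Bla FRET substrate 2 hr RT, then CellTiter-Glo 30 min RT, luminescence.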
As to `Nc1nc(Cl)nc2c1ncn2[C@H]1C[C@H](O)[C@@H](CO)O1`, the Potency entry was “inactive”.
In the case of `Cc1cc(SC2=C(O)C[C@@](CCc3ccc(N)cc3)(C(C)C)OC2=O)c(C(C)(C)C)cc1CO`, the Potency entry is “inactive”.
Same read-out and setting: the entry for `CCCCOC(=O)CC#N` is “inactive”; for `CC(C)=CCCC(C)C=O` (stereo not drawn) it is “inactive”.
Same read-out and setting: the result for `CCC(C)CCCC(C)(C)O` (stereo not drawn) reads “inactive”; that for `CC1(COc2ccc(CC3SC(=O)NC3=O)cc2)CCCCC1` (stereo not drawn), “inactive”; that for `CC(C)C/C=C(\C=O)c1ccccc1`, “inactive”.
On to `CC/C=C\CCO`, for which the Potency result was “inactive”.
Turning to `CCCCCCCCCCCCCCCCN`, the Potency entry was “inactive”.
On to `O=C(OCCCCCOC(=O)c1ccccc1)c1ccccc1`, for which the Potency entry is “inactive”.
The same measure, in the same setting: the result for `C=CC(C)CCC=C(C)C` (stereo not drawn) reads “inactive”; that for `O=[N+]([O-])c1cccc(I)c1`, “inactive”.
Still for that read-out and setting: the result for `CC(CC(C#N)(c1ccccc1)C(C)C)N(C)C` (stereo not drawn) reads “inactive”.
The same measure, in the same setting: the result for `Nc1ccc(-c2ccc(F)cc2)cc1` reads “inactive”; that for `CCCC(=O)OCCC(C)C`, “inactive”.
On to `Cc1ccc(NC(=O)c2ccc(CN3CCN(C)CC3)cc2)cc1Nc1nccc(-c2cccnc2)n1`, for which the Potency entry is “inactive”.
The same measure, in the same setting: the result for `CC(C)NC(=O)c1ccccc1N` reads “inactive”; that for `CCc1ccc2c(c1)C(=O)c1ccccc1C2=O`, “inactive”; that for `COC(=O)Cc1cccc2ccccc12`, “inactive”.
The same measure, in the same setting: the entry for `CC(C)(C(=O)O)c1ccc(C(O)CCCN2CCC(C(O)(c3ccccc3)c3ccccc3)CC2)cc1` (stereo not drawn) is “inactive”.
Same read-out and setting: the result for `CCCc1ccc(OC)cc1` reads “inactive”.
On to `O=Cc1ccc([N+](=O)[O-])cc1`, for which the Potency result was “inactive”.
On the same count and under the same terms, the entry for `O=C(Cl)c1ccc(F)c(Cl)c1` is “inactive”; for `O=C(O)CCc1nc2ccccc2[nH]1` it is “inactive”.
The same measure, in the same setting: the result for `CCC(C(=O)O)c1ccc(N2Cc3ccccc3C2=O)cc1` (stereo not drawn) reads “inactive”.
With `O=C(C1CCCCC1)N1CC(=O)N2CCCc3ccccc3C2C1` (stereo not drawn), the Potency entry is “inactive”.
On the same count and under the same terms, the result for `N#CCCCC(C#N)CCC#N` (stereo not drawn) reads “inactive”; that for `CCCCCO`, “inactive”; that for `O=C(OCCN1CCOCC1)c1cccnc1Nc1cccc(C(F)(F)F)c1`, “inactive”.
The same measure, in the same setting: the result for `C[C@H](N)C(=O)N[C@@H](C)C(=O)NC1[C@H]2CN(c3nc4c(cc3F)c(=O)c(C(=O)O)cn4-c3ccc(F)cc3F)C[C@@H]12` (stereo partly drawn) reads “inactive”; that for `CS(C)=O`, “inactive”; that for `CC(CCl)OC(C)CCl` (stereo not drawn), “inactive”.

The target of a further assay is Estrogen receptor (Homo sapiens) (UniProt P03372). The assay is described as follows: qHTS assay to identify small molecule agonists of the estrogen receptor alpha (ER-alpha) signaling pathway in the presence of an antagonist (AID 1259383). Also: nearly all actives have a fitted effect of over 15% in size. Also: potency is read from the fitted curve at half-maximal effect. The settings on record: VM7Luc4E2 cells, ERE-luciferase, +ICI-182,780, 22 h; series mostly up to 92.4 µM. The essentials:
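VM7Luc4E2, endog. ER-alpha + 4×ERE-luc; charcoal-stripped FBS, phenol red-free, 5 d; 24hr plating; +10.0nM ICI-182,780 (final); cpds 15 conc, 22hr, 37C/5% CO2; ONE-Glo luminescence.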
In general terms: qHTS replaces the single test concentration by a dilution series.
`CCCCOC(=O)CC#N`: the Potency result is “inactive”.
Still for that read-out and setting: the result for `CC(C)=CCCC(C)C=O` (stereo not drawn) reads “inactive”.
On the same count and under the same terms, the result for `CC1(COc2ccc(CC3SC(=O)NC3=O)cc2)CCCCC1` (stereo not drawn) reads “inactive”; that for `CC(C)C/C=C(\C=O)c1ccccc1`, “inactive”; that for `CCCCCCCCCCCCCCCCN`, “inactive”.
Take `O=C(OCCCCCOC(=O)c1ccccc1)c1ccccc1`: the Potency entry was “inactive”.
Same read-out and setting: the result for `O=[N+]([O-])c1cccc(I)c1` reads “inactive”; that for `CC(CC(C#N)(c1ccccc1)C(C)C)N(C)C` (stereo not drawn), “inactive”.
For the molecule `Nc1ccc(-c2ccc(F)cc2)cc1`, the Potency result was “inactive”.
On the same count and under the same terms, the entry for `CCCC(=O)OCCC(C)C` is “inactive”; for `Cc1ccc(NC(=O)c2ccc(CN3CCN(C)CC3)cc2)cc1Nc1nccc(-c2cccnc2)n1` it is “inactive”.
Still for that read-out and setting: the result for `CC(C)NC(=O)c1ccccc1N` reads “inactive”; that for `NC(=O)c1ccccc1C(N)=O`, “inactive”; that for `CCc1ccc2c(c1)C(=O)c1ccccc1C2=O`, 2430 nM (active).
Turning to `COC(=O)Cc1cccc2ccccc12`, the Potency entry was “inactive”.
Same read-out and setting: the entry for `CC(C)C[C@H](NC(=O)[C@H](Cc1ccccc1)NC(=O)c1cnccn1)B(O)O` is “inactive”; for `CC(C)(C(=O)O)c1ccc(C(O)CCCN2CCC(C(O)(c3ccccc3)c3ccccc3)CC2)cc1` (stereo not drawn) it is “inactive”; for `CCCc1ccc(OC)cc1` it is “inactive”.
Same read-out and setting: the result for `O=C1CCCN1CCO` reads “inactive”; that for `O=C(Cl)c1ccc(F)c(Cl)c1`, 864 nM (active); that for `O=C(O)CCc1nc2ccccc2[nH]1`, “inactive”.
As to `Nc1cccc2c(=O)[nH][nH]c(=O)c12`, the Potency entry is “inactive”.
Still for that read-out and setting: the entry for `CCC(C(=O)O)c1ccc(N2Cc3ccccc3C2=O)cc1` (stereo not drawn) is “inactive”; for `O=C(C1CCCCC1)N1CC(=O)N2CCCc3ccccc3C2C1` (stereo not drawn) it is “inactive”; for `N#CCCCC(C#N)CCC#N` (stereo not drawn) it is “inactive”.
Same read-out and setting: the entry for `O=C(O)c1cccc(C(=O)O)c1C(=O)O` is “inactive”; for `CCCCCO` it is “inactive”; for `O=C(OCCN1CCOCC1)c1cccnc1Nc1cccc(C(F)(F)F)c1` it is “inactive”.
Same read-out and setting: the entry for `C[C@H](N)C(=O)N[C@@H](C)C(=O)NC1[C@H]2CN(c3nc4c(cc3F)c(=O)c(C(=O)O)cn4-c3ccc(F)cc3F)C[C@@H]12` (stereo partly drawn) is “inactive”; for `CC(CCl)OC(C)CCl` (stereo not drawn) it is “inactive”.
Turning to `O=c1[nH][nH]c2ccccc12`, the Potency entry was “inactive”.

Tested on in another assay: not listed separately
Description: qHTS assay to identify small molecule agonists or antagonists of the thyroid stimulating hormone receptor (TSHR) signaling pathway - wild type cell line counter screen (AID 1259384). The settings on record: HEK293 wild type, cAMP HTRF counter-screen, hits give high values; series mostly up to 92.4 µM. The method in brief: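 Wild-type Hek293 cells, 800/well, 18 h at 37C, then compound with Ro20-1724 for 30 min RT. cAMP by HTRF (cAMP-d2/anti-cAMP cryptate), 1 h RT, fluorescence read. 15 concentrations, triplicates.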
`Cc1cc(SC2=C(O)C[C@@](CCc3ccc(N)cc3)(C(C)C)OC2=O)c(C(C)(C)C)cc1CO`: the call was inactive.
The same measure, in the same setting: the result for `CC(C)=CCCC(C)C=O` (stereo not drawn) reads “inactive”; that for `CCC(C)CCCC(C)(C)O` (stereo not drawn), “inactive”; that for `CC1(COc2ccc(CC3SC(=O)NC3=O)cc2)CCCCC1` (stereo not drawn), “inactive”.
For the molecule `CC(C)C/C=C(\C=O)c1ccccc1`, the molecule was called inactive.
The same measure, in the same setting: the result for `CCCCCCCCCCCCCCCCN` reads “inactive”; that for `O=C(OCCCCCOC(=O)c1ccccc1)c1ccccc1`, “inactive”; that for `C=CC(C)CCC=C(C)C` (stereo not drawn), “inactive”.
On the same count and under the same terms, the result for `O=[N+]([O-])c1cccc(I)c1` reads “inactive”; that for `CC(CC(C#N)(c1ccccc1)C(C)C)N(C)C` (stereo not drawn), “inactive”.
Still for that read-out and setting: the result for `CCCC(=O)OCCC(C)C` reads “inactive”.
Regarding `Cc1ccc(NC(=O)c2ccc(CN3CCN(C)CC3)cc2)cc1Nc1nccc(-c2cccnc2)n1`, the outcome was inactive.
Take `CC(C)NC(=O)c1ccccc1N`: the molecule was classed as inactive.
Still for that read-out and setting: the entry for `NC(=O)c1ccccc1C(N)=O` is “inactive”.
On to `CCc1ccc2c(c1)C(=O)c1ccccc1C2=O`, for which the molecule was called inactive.
The same measure, in the same setting: the result for `CC(C)C[C@H](NC(=O)[C@H](Cc1ccccc1)NC(=O)c1cnccn1)B(O)O` reads “inactive”; that for `CC(C)(C(=O)O)c1ccc(C(O)CCCN2CCC(C(O)(c3ccccc3)c3ccccc3)CC2)cc1` (stereo not drawn), “inactive”.
Turning to `CCCc1ccc(OC)cc1`, the outcome was inactive.
Still for that read-out and setting: the entry for `Nc1cccc2c(=O)[nH][nH]c(=O)c12` is “inactive”; for `O=C(C1CCCCC1)N1CC(=O)N2CCCc3ccccc3C2C1` (stereo not drawn) it is “inactive”; for `CCCCCO` it is “inactive”.
On the same count and under the same terms, the result for `O=C(OCCN1CCOCC1)c1cccnc1Nc1cccc(C(F)(F)F)c1` reads “inactive”.
With `C[C@H](N)C(=O)N[C@@H](C)C(=O)NC1[C@H]2CN(c3nc4c(cc3F)c(=O)c(C(=O)O)cn4-c3ccc(F)cc3F)C[C@@H]12` (stereo partly drawn), the call was inactive.
Regarding `CC(CCl)OC(C)CCl` (stereo not drawn), the call was inactive.
With `O=c1[nH][nH]c2ccccc12`, the molecule was called inactive.
